The record followed here is PubChem BioAssay (NCI).

Holding throughout (experiment): NCI-60 one-dose screen, 48 h (100 = growth as untreated, 0 = no growth, -100 = all killed)
What all share (conditions): 10 µM unless noted

Assay [1] deals with EKVX NSCLC.
Assay [2] deals with SN12C renal.
Assay [3] has as its system UO-31 renal.
For assay [4], the system named is TK-10 renal.
Assay [5] deals with ACHN renal.
For assay [6], the system named is CAKI-1 renal.
In assay [7] the test system is A498 renal.
The test system of assay [8] is CCRF-CEM leukemia.
For assay [9], the system named is MOLT-4 leukemia.
The test system of assay [10] is SR leukemia.

The panel holds about 83,000 compounds, 20% with a hit somewhere; the sample as a whole holds those more often.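 Plates (96-well) were seeded with cells, treated with compound at one concentration, and incubated for 48 hours before percent growth was determined.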 A number with no mark means an inactive call. Calls of active or inactive are those of the source. The calls were made as follows: active = growth percent below 10; inactive = the rest.

For the compound `COC1CC2CCC(C)C(O)(O2)C(=O)C(=O)N2CCCCC2C(=O)OC(C(C)CC2CCC(O)C(OC)C2)CC(=O)C(C)C=C(C)C(O)C(OC)C(=O)C(C)CC(C)/C=C/C=C/C=C1C` (stereo not drawn), the growth in assay [1] is 30.3%; in assay [2], 48.2%; in assay [3], 21.5%; in [4] it was 49.7%; in assay [5], 40.3%; in assay [6], 49%. In addition, the growth in [7] is -5.92% (active); in assay [8], 37.9%; in [9], 21.4%.

For the compound `CN1C(=O)C(=Cc2cn(Cc3ccccc3)c3ccc(Br)cc23)C(=O)N(C)C1=O`, the growth is 108% in [1]; 96.6% in [2]; 90.1% in [3]; 58.3% in assay [4]; 96.3% in assay [5]; 97.1% in assay [6]. In addition, the values for the growth in assay [7], in assay [8] and in assay [9] were -91.3% (active), 101% and 87.6%, respectively.

For the compound `Cn1cc(-c2csc(-c3cn(C)c4ncccc34)n2)c2cc(F)cnc21`, the growth in [1] is 77.7%; in [2], 88.9%; in assay [3], 99.1%; in [4] it was 104%; in assay [5], 94.4%; in assay [6], 66%. Further, the growth was 72.9% in [7], 67.4% in [8] and 80.1% in [9].

On to `Cc1nn(-c2ccccc2)c2c1oc(=O)c1cc(Cl)ccc12`, for which the growth was 93.2% in [1]; 101% in [2]; 102% in assay [3]; 111% in [4]; 101% in assay [5]; 84.9% in assay [6]. Further, the growth was 90.9% in [7], 98.1% in assay [8] and 134% in [9].

As to `C=CC1=C(C(=O)O)N2C(=O)[C@@H](NC(=O)/C(=N\O)c3csc(N)n3)[C@H]2SC1` (stereo in doubt), the growth in assay [1] is 103%; in assay [2] it was 112%; in assay [3], 91.7%; in assay [4] it was 122%; in [5], 96.7%; in [6] it was 99.2%. The results for the growth in [7], in [8] and in assay [9] were 95.1%, 98.1% and 104%, respectively.

Consider `O=C1OCC/C1=C\OCCCO/C=C1\CCOC1=O`, for which the growth in assay [1] is 101%; in assay [2], 99.3%; in assay [3], 90.7%; in assay [4], 110%; in assay [5], 103%; in assay [6] it was 106%. For the same compound, the values for the growth in assay [7], in [8] and in assay [9] were 119%, 107% and 111%, respectively.

Consider `CCCCCCCCCCCCCCCCCC1=NC(C)(C)CN1CCO`, for which the growth in [1] is 15.3%; in [2], -29.6% (active); in assay [3], -62.9% (active); in assay [4], -33.8% (active); in [5], -49.2% (active); in assay [6], -41% (active). In addition, the growth was 117% in assay [7], -42.9% (active) in [8], -55.7% (active) in assay [9] and -42.7% (active) in assay [10].

With `COc1ccc(-c2c(N)noc2-c2cc(OC)c3c(c2)OCCO3)cc1`, the growth in assay [1] was 37.1%; in [2], 30.8%; in assay [3] it was 41%; in assay [4], 77.8%; in assay [5], 22.3%; in assay [6], 45.4%. The growth in assay [7] was 2.33% (active); in assay [8] it was 13.4%; in [9] it was 10.3%; in [10] it was 11.6%.

As to `CO[C@H]1CC(O[C@@H]2/C(C)=C/C[C@@H]3C[C@@H](C[C@]4(CC[C@H](C)[C@@H](C5CCCCC5)O4)O3)OC(=O)[C@@H]3C=C(C)/C(=N/O)[C@H]4OC/C(=C\C=C\[C@@H]2C)[C@]43O)O[C@@H](C)C1O` (stereo partly drawn), the growth was -85.9% (active) in assay [1]; -82.4% (active) in assay [2]; -90.5% (active) in assay [3]; -90.4% (active) in [4]; -94.4% (active) in assay [5]; -73.8% (active) in assay [6]. For the same compound, the growth in assay [7] was -96.2% (active); in assay [8], -47.9% (active); in assay [9] it was -36.7% (active).

As to `NS(=O)(=O)c1ccc(NC2=C(Cl)C(=O)c3ccccc3C2=O)cc1`, the growth in assay [1] is 107%; in assay [2] it was 87%; in assay [3], 53.2%; in assay [4], 164%; in assay [5], 78.3%; in assay [6], 107%. The figures for the growth in [7], in assay [8] and in [9] were 163%, 85.7% and 73.6%, respectively.

`CC(C)c1nc(N(C)S(C)(=O)=O)nc(-c2ccc(F)cc2)c1/C=C/[C@@H](O)C[C@@H](O)CC(=O)O`: the growth in [1] was 91.2%; in assay [2], 96.2%; in assay [3], 75%; in [4] it was 107%; in assay [5], 97.1%; in assay [6] it was 97.6%. In addition, the growth is 56.2% in assay [7], 104% in assay [8] and 109% in assay [9].

For the compound `CC(c1ccccn1)C(C)(O)C(C)c1ccccn1` (stereo not drawn), the growth in [1] is 95.3%; in assay [2] it was 103%; in [3], 90.2%; in [4], 99.6%; in assay [5], 103%; in [6], 104%. Also, the growth in assay [7] is 105%; in assay [8] it was 114%; in assay [9], 65.1%.

With `Cn1cc(-c2csc(-c3c[nH]c4ncccc34)n2)c2cc(Br)cnc21`, the growth in assay [1] is 24.2%; in [2], 4.21% (active); in assay [3], 28.8%; in [4] it was -21.8% (active); in assay [5], 29.6%; in assay [6], 12.5%. In addition, the growth is 71.7% in assay [7], 68% in assay [8] and 76.2% in assay [9].

As for `CCCCc1nc(Cl)c(CO)n1Cc1ccc(-c2ccccc2-c2nn[nH]n2)cc1`, the growth was 88.1% in assay [1]; 99.3% in assay [2]; 82.2% in [3]; 108% in assay [4]; 107% in assay [5]; 90.5% in assay [6]. The growth in assay [7] was 119%; in assay [8] it was 113%; in [9], 100%.

`CCCCCCCCCCCCNc1ncnc2[nH]ncc12`: the growth was 51.2% in assay [1]; 80.3% in assay [2]; 77.7% in assay [3]; 88.2% in [4]; 83.4% in assay [5]; 66.2% in [6]. Moreover, the growth in assay [7] was 50.4%; in assay [8], 68.3%; in assay [9], 65.8%; in assay [10] it was 9.74% (active).

`COc1ccc(-c2nn(-c3ccccc3)cc2/C=C2\SC(=S)N(CCc3ccc(O)cc3)C2=O)cc1`: the growth in assay [1] is 84.6%; in assay [2], 81.9%; in [3] it was 60%; in [4] it was 94.2%; in [5], 87.5%; in assay [6], 51.2%. The growth is 62.6% in assay [7], 76.5% in [8], 68.3% in assay [9] and 75.8% in assay [10].

Turning to `O=C(CCc1nnc(SCc2ccccc2)s1)c1nc2ccccc2[nH]1`, the growth in assay [1] is 93.8%; in [2] it was 92.7%; in assay [3], 74.3%; in assay [4], 95.8%; in assay [5], 94.4%; in [6], 90.7%. The growth is 72.7% in [7], 68.1% in assay [8], 70.1% in [9] and 74.4% in [10].

In the case of `CC12CCCCC1C(C(N)=O)C(=O)O2` (stereo not drawn), the growth in [1] was 123%; in [2], 97.9%; in [3], 93.9%; in assay [4], 100%; in assay [5] it was 112%; in [6], 104%. Moreover, the growth in assay [7] is 124%; in [8], 102%; in assay [9], 98.1%; in assay [10], 94.6%.

In the case of `COc1cccc(-c2nnc(N)o2)c1`, the growth in assay [1] is 100%; in assay [2] it was 97.2%; in [3], 97.1%; in [4], 121%; in [5], 103%; in assay [6] it was 98.4%. The growth in assay [7] was 97.8%; in assay [8], 103%; in [9], 110%; in assay [10], 124%.

For the compound `CCS(=O)(=O)OCCCl`, the growth in assay [1] is 105%; in assay [2], 102%; in assay [3], 68.3%; in assay [4], 97.7%; in [5], 99.3%; in [6], 104%. Besides, the growth in assay [7] was 101%; in assay [8] it was 84.7%; in [9], 89.8%; in assay [10] it was 137%.

On to `COc1ccc(-c2cc(Cc3cccs3)c(=O)n(Cn3ccc4ccccc43)n2)cc1`, for which the growth is 101% in assay [1]; 97.7% in assay [2]; 83% in assay [3]; 98.1% in assay [4]; 102% in assay [5]; 95.7% in assay [6]. Moreover, the growth in assay [7] is 98.9%; in assay [8], 66%; in [9], 97.5%; in [10], 87%.

Turning to `Cc1ccc(C=C2C(Cl)=C(Cl)C(Cl)=C2Cl)cc1`, the growth in [1] was -10.6% (active); in assay [2] it was -43.4% (active); in assay [3], -88% (active); in assay [4] it was -44.6% (active); in assay [5] it was -54.8% (active); in assay [6] it was -35.1% (active). Besides, the growth in assay [7] is -88.8% (active); in [8] it was -45.2% (active); in assay [9] it was 18.3%; in [10], 19%.

As to `O=C(COC(=O)[C@H](C[Se][Se]C[C@H](NC(=O)c1ccc(Br)cc1F)C(=O)OCC(=O)c1ccc(F)cc1)NC(=O)c1ccc(Br)cc1F)c1ccc(F)cc1`, the growth in assay [1] was -69.9% (active); in assay [2] it was -100% (active); in assay [3] it was -100% (active); in [4], -97.6% (active); in assay [5] it was -75.7% (active); in assay [6] it was -91.4% (active). The growth was -2.67% (active) in assay [7], -56.2% (active) in assay [8], -30% (active) in assay [9] and -39.3% (active) in [10].

Consider `O=C(CCc1nnc(Cn2ccnc2)o1)c1nc2ccccc2[nH]1`, for which the growth is 99.2% in assay [1]; 98.5% in assay [2]; 92% in [3]; 110% in [4]; 107% in assay [5]; 110% in [6]. For the same compound, the growth in assay [7] was 101%; in [8] it was 101%; in assay [9], 92.8%; in assay [10], 87.7%.

Turning to `N#Cc1cnc2cc(OC[C@H](O)CO)c(NC(=O)CC3CSSC3)cc2c1Nc1ccc(OCc2cccc(F)c2)c(Cl)c1`, the growth was -69.9% (active) in assay [1]; -65.7% (active) in assay [2]; 47.6% in assay [3]; -70.5% (active) in [4]; 20.8% in assay [5]; 70.1% in assay [6]. In addition, the growth in assay [7] was -71.5% (active); in [8], -81.8% (active); in assay [9] it was -90.1% (active); in assay [10], -72.6% (active).

Take `O=c1ccn(C2OC(CO)C(O)C2F)c(=O)[nH]1` (stereo not drawn): the growth in assay [1] was 102%; in [2], 102%; in assay [3], 101%; in assay [4], 124%; in [5], 107%; in [6], 107%. The growth in [7] is 110%; in assay [8] it was 119%; in assay [9] it was 168%; in [10], 111%.

`COc1ccc2[nH]c(-c3ccccc3)cc2c1`: the growth is 94.5% in assay [1]; 97.1% in assay [2]; 75.1% in assay [3]; 156% in assay [4]; 101% in assay [5]; 99.1% in [6]. For the same compound, the growth in assay [7] is 89%; in assay [8] it was 88.5%; in assay [9] it was 53.7%; in [10], -14.8% (active).

Turning to `COc1ccc(/C=N\Nc2ccc([N+](=O)[O-])cn2)cc1OC`, the growth is 63.6% in assay [1]; 26.2% in assay [2]; -11.9% (active) in assay [3]; -63.4% (active) in assay [4]; -3.48% (active) in assay [5]; 43.1% in [6]. In addition, the growth in [7] is -26.2% (active); in assay [8], 124%; in [9] it was 101%; in [10], 52.9%.
